# Laboratory results taken from PubChem BioAssay (NCI).
# The panel holds about 79,000 compounds, 15% with a hit somewhere; the sample as a whole holds those more often. Unmarked numbers belong to inactive results. Calls of active or inactive are those of the source. No stated cut-off is given here; in the data, active means growth inhibition above about 70%; inactive means the rest.
# What was measured:
# [1] = NCI Yeast Anticancer Drug Screen. Data for the rad52 strain (AID 147);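 further: 0% = growth of vehicle-treated control cultures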; conditions: S. cerevisiae rad52 mutant growth inhibition, stronger effect = higher value
# Summary of the method: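 Here a repair-compromised yeast strain receives each compound; its growth is then quantified and normalised to vehicle-only controls.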
# [2] = NCI Yeast Anticancer Drug Screen. Data for the wt1 strain (AID 149);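 further: 0% = growth of vehicle-treated wt1 cultures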; conditions: S. cerevisiae wt1 strain (SPY 50644) growth inhibition, stronger effect = higher value
# Summary of the method: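 Using yeast strain wt1, compound-induced growth inhibition was determined against vehicle-treated cultures.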
# [3] = NCI Yeast Anticancer Drug Screen. Data for the mgt1 strain (AID 153); conditions: S. cerevisiae mgt1 mutant growth inhibition, stronger effect = higher value
# Summary of the method: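 Measured: inhibition of mgt1 yeast growth by compound, normalized to vehicle-treated cultures.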
# [4] = NCI Yeast Anticancer Drug Screen. Data for the rad50 strain (AID 155);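 further: 0% = growth of vehicle-only cultures of the same strain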; conditions: S. cerevisiae rad50 strain growth inhibition, stronger effect = higher value
# Summary of the method: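 Relative growth inhibition (compound vs vehicle) was measured in yeast with a defined repair-gene alteration.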
# [5] = NCI Yeast Anticancer Drug Screen. Data for the mec2-1 strain (AID 157); conditions: S. cerevisiae mec2-1 strain, stronger effect = higher value
# Summary of the method: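 Using mec2-1 yeast: add compound, measure growth, express inhibition versus vehicle-treated cultures.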
# [6] = NCI Yeast Anticancer Drug Screen. Data for the rad14 strain (AID 159);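 further: 0% = growth of vehicle-treated control cultures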; conditions: S. cerevisiae rad14 strain growth inhibition, stronger effect = higher value
# Summary of the method: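 Screen for anticancer potential: a yeast strain altered in DNA damage repair is grown with compound, and reduced growth is quantified against vehicle controls.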
# [7] = NCI Yeast Anticancer Drug Screen. Data for the sgs1 mgt1 strain (AID 161);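 further: 0% = growth of cultures given vehicle only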; conditions: S. cerevisiae sgs1 mgt1 strain, stronger effect = higher value
# Summary of the method: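 This yeast growth screen uses a strain with defined DNA-repair lesions; compound-treated growth is compared with vehicle-treated growth.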
# [8] = NCI Yeast Anticancer Drug Screen. Data for the CLN2oe strain (AID 163);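 further: 0% = growth of vehicle-only control cultures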; conditions: S. cerevisiae CLN2oe strain, stronger effect = higher value
# Summary of the method: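 Whole-cell yeast growth assay. A strain engineered for altered cell-cycle control received compound, and inhibition relative to vehicle-treated cultures was recorded.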
# [9] = NCI Yeast Anticancer Drug Screen. Data for the cln2 rad14 strain (AID 165);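 further: 0% = growth equal to vehicle treated cultures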; conditions: S. cerevisiae cln2 rad14 strain, stronger effect = higher value
# Summary of the method: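 Yeast strain cln2 rad14, bearing defects in cell cycle control and DNA repair, serves as the test system; values reflect growth inhibition compared with vehicle.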
# [10] = NCI Yeast Anticancer Drug Screen. Data for the bub3 strain (AID 167); conditions: S. cerevisiae bub3 mutant strain, stronger effect = higher value
# Summary of the method: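 Screening used yeast with an engineered genetic alteration affecting cell cycle control. Compound-exposed cultures were compared with vehicle cultures, and reduced growth was taken as inhibition.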
# [11] = NCI Yeast Anticancer Drug Screen. Data for the wt2 strain (AID 169);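 further: 0% = growth of vehicle-treated yeast cultures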; conditions: S. cerevisiae wt2 strain growth inhibition, stronger effect = higher value
# Summary of the method: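 Treated yeast vs. vehicle-treated yeast: growth inhibition determined.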
# [12] = NCI Yeast Anticancer Drug Screen. Data for the mlh1 strain (AID 171);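 further: 0% = growth of vehicle-treated control cultures of the same strain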; conditions: S. cerevisiae mlh1 strain growth inhibition, stronger effect = higher value
# Summary of the method: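 A yeast strain with a defined genetic lesion serves as the test organism. Cultures receive compound or vehicle, and growth is measured.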
# [13] = NCI Yeast Anticancer Drug Screen. Data for the sgs1 strain (AID 173);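 further: 0% = growth of vehicle-only control cultures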; conditions: S. cerevisiae sgs1 mutant, stronger effect = higher value
# Summary of the method: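 A genetically defined yeast mutant is incubated with the test compound, and its growth is compared to that of the same strain given vehicle.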
# [14] = NCI Yeast Anticancer Drug Screen. Data for the mlh1 rad18 strain (AID 175); conditions: S. cerevisiae mlh1 rad18 strain growth inhibition, stronger effect = higher value
# Summary of the method: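 Steps: expose repair-defective yeast to compound; measure growth; express inhibition against vehicle-treated controls.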
# [15] = NCI Yeast Anticancer Drug Screen. Data for the rad18 strain (AID 177); conditions: S. cerevisiae rad18 mutant growth inhibition, stronger effect = higher value
# Summary of the method: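 Measured value is growth inhibition of a yeast strain bearing a DNA repair alteration, referenced to vehicle-treated cells.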
# [16] = at 5.0 µM (retest, dose inferred, filed as 0.5)
# [17] = at 50.0 µM (retest, dose inferred, filed as 5.0)
structure (smiles),measurement,setting,value
Nc1cc(Cl)ccc1Nc1ccccc1,growth inhibition,[1]; at 1.2 µM,-25%
same,growth inhibition,[1]; at 3.7 µM,-22%
same,growth inhibition,[1]; at 11.0 µM,-27%
same,growth inhibition,[1]; at 33.0 µM,-18%
same,growth inhibition,[1]; at 100.0 µM,68%
same,growth inhibition,[2]; at 1.2 µM,-31%
same,growth inhibition,[2]; at 3.7 µM,-26%
same,growth inhibition,[2]; at 11.0 µM,-25%
same,growth inhibition,[2]; at 33.0 µM,-17%
same,growth inhibition,[2]; at 100.0 µM,94% (active)
same,growth inhibition,[3]; at 1.2 µM,-25%
same,growth inhibition,[3]; at 3.7 µM,-15%
same,growth inhibition,[3]; at 11.0 µM,-10%
same,growth inhibition,[3]; at 33.0 µM,-1%
same,growth inhibition,[3]; at 100.0 µM,85% (active)
same,growth inhibition,[4]; at 1.2 µM,-21%
same,growth inhibition,[4]; at 3.7 µM,-15%
same,growth inhibition,[4]; [16],60%
same,growth inhibition,[4]; at 11.0 µM,-8%
same,growth inhibition,[4]; at 33.0 µM,16%
same,growth inhibition,[4]; [17],99% (active)
same,growth inhibition,[4]; at 50.0 µM,79.2% (active)
same,growth inhibition,[4]; at 100.0 µM,93% (active)
same,growth inhibition,[5]; at 1.2 µM,-42%
same,growth inhibition,[5]; at 3.7 µM,-6%
same,growth inhibition,[5]; [16],65%
same,growth inhibition,[5]; at 11.0 µM,-49%
same,growth inhibition,[5]; at 33.0 µM,-33%
same,growth inhibition,[5]; [17],99% (active)
same,growth inhibition,[5]; at 50.0 µM,79.8% (active)
same,growth inhibition,[5]; at 100.0 µM,92% (active)
same,growth inhibition,[6]; at 1.2 µM,-7%
same,growth inhibition,[6]; at 3.7 µM,-13%
same,growth inhibition,[6]; at 11.0 µM,-14%
same,growth inhibition,[6]; at 33.0 µM,1%
same,growth inhibition,[6]; at 100.0 µM,87% (active)
same,growth inhibition,[7]; [16],9%
same,growth inhibition,[7]; [17],91% (active)
same,growth inhibition,[7]; at 50.0 µM,83.5% (active)
same,growth inhibition,[8]; at 1.2 µM,5%
same,growth inhibition,[8]; at 3.7 µM,3%
same,growth inhibition,[8]; at 11.0 µM,-1%
same,growth inhibition,[8]; at 33.0 µM,3%
same,growth inhibition,[8]; at 100.0 µM,84% (active)
same,growth inhibition,[9]; [16],24%
same,growth inhibition,[9]; [17],95% (active)
same,growth inhibition,[9]; at 50.0 µM,61.1%
same,growth inhibition,[10]; at 1.2 µM,-21%
same,growth inhibition,[10]; at 3.7 µM,-16%
same,growth inhibition,[10]; [16],20%
same,growth inhibition,[10]; at 11.0 µM,-24%
same,growth inhibition,[10]; at 33.0 µM,-8%
same,growth inhibition,[10]; [17],92% (active)
same,growth inhibition,[10]; at 50.0 µM,84% (active)
same,growth inhibition,[10]; at 100.0 µM,93% (active)
same,growth inhibition,[11]; at 1.2 µM,-15%
same,growth inhibition,[11]; at 3.7 µM,-15%
same,growth inhibition,[11]; at 11.0 µM,-22%
same,growth inhibition,[11]; at 33.0 µM,5%
same,growth inhibition,[11]; at 100.0 µM,95% (active)
same,growth inhibition,[12]; at 1.2 µM,-85%
same,growth inhibition,[12]; at 3.7 µM,-70%
same,growth inhibition,[12]; at 11.0 µM,-31%
same,growth inhibition,[12]; at 33.0 µM,-25%
same,growth inhibition,[12]; at 100.0 µM,79% (active)
same,growth inhibition,[13]; at 1.2 µM,-53%
same,growth inhibition,[13]; at 3.7 µM,-36%
same,growth inhibition,[13]; at 11.0 µM,-35%
same,growth inhibition,[13]; at 33.0 µM,4%
same,growth inhibition,[13]; at 100.0 µM,89% (active)
same,growth inhibition,[14]; [16],62%
same,growth inhibition,[14]; [17],99% (active)
same,growth inhibition,[14]; at 50.0 µM,84% (active)
same,growth inhibition,[15]; at 1.2 µM,-15%
same,growth inhibition,[15]; at 3.7 µM,-39%
same,growth inhibition,[15]; at 11.0 µM,-24%
same,growth inhibition,[15]; at 33.0 µM,-15%
same,growth inhibition,[15]; at 100.0 µM,85% (active)
